Experimental findings from PubChem BioAssay AID1159602 (The Scripps Research Institute Molecular Screening Center, 2016) are described below.

Hit rate of the full screen: of about 22,000 compounds, about 220 (1%) were called active. Rule as the data show it: active = inhibition above about 35%; inactive = the rest. Many of the other results were omitted from the sample, so actives are more common in it than they were.

For this assay, the target named is Mitogen-activated protein kinase kinase kinase 5 (Homo sapiens) (UniProt Q99683). The assay can be described thus: blockers of MAP3K5 kinase activity – biochemical, AlphaScreen, primary screen (AID 1159602).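 Also: 0% = median of compound wells and 100% = no enzyme.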 The conditions noted are these: AlphaScreen MKK6 phosphorylation by ASK1, luminescence; at 7.44 µM; active compounds read high. Background: In Alpha technology, singlet oxygen from a donor bead excites a nearby acceptor bead.
Sequence of Mitogen-activated protein kinase kinase kinase 5 (Homo sapiens) (Q99683 whole entry, looked up): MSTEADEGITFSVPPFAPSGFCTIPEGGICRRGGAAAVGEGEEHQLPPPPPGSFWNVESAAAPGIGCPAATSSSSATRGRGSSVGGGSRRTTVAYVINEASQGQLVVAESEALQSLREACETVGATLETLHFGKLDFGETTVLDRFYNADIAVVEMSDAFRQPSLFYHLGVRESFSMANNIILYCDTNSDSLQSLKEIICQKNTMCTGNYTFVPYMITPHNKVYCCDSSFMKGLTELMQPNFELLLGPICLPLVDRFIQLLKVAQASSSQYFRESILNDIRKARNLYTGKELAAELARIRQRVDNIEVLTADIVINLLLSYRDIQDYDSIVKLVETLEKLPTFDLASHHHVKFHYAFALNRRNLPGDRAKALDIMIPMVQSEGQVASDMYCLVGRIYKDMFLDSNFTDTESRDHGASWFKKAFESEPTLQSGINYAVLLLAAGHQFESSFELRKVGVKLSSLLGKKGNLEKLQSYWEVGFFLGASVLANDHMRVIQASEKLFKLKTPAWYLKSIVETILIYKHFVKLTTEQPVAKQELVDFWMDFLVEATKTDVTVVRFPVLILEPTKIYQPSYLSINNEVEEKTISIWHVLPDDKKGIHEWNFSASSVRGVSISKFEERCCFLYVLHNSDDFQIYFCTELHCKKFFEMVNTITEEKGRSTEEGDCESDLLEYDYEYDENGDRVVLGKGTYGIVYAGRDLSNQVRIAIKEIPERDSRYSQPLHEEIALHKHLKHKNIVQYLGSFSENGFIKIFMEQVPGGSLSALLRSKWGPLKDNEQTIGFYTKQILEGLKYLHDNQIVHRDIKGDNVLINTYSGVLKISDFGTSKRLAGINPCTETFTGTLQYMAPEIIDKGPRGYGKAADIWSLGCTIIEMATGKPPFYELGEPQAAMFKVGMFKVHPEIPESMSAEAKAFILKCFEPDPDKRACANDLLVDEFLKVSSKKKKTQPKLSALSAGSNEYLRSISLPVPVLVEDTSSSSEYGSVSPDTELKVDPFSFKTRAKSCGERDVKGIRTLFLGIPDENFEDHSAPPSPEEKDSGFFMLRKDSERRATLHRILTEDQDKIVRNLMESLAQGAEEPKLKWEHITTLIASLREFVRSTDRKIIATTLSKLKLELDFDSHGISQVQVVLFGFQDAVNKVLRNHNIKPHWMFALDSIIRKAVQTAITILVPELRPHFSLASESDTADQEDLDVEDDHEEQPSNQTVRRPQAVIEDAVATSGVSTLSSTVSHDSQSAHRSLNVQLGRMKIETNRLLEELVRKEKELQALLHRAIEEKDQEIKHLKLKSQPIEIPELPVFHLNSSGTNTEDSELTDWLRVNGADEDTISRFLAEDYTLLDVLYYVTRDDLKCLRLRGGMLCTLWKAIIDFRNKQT
In the case of `Cc1cccc(CC(=O)Nc2cnn(-c3cccc(-c4nn[nH]n4)c3)c2)c1`, the inhibition is 1.78% (inactive).
The same measure for `O=C(NC1CC1)c1ccc(-c2ccc(C(=O)NCc3cccc(C(F)(F)F)c3)s2)cc1`: 4.99% (inactive); for `FC(F)(F)c1cccc(CNc2nc(N3CCOCC3)nc3c2ncn3-c2ccsc2)c1`: 8.31% (inactive).
In the case of `COc1ccc(CCNc2cc(C)nc(NCc3ccc4c(c3)OCO4)n2)cc1`, the inhibition is 15.4% (inactive).
The same measure for `c1ccc(CNc2nc(N3CCN(c4ccccn4)CC3)nc3c2ncn3-c2ccsc2)cc1`: 19.3% (inactive); for `CC(=O)Nc1ccc(Nc2nc(Nc3ccc(-n4ccnc4)cc3)nc3c2ncn3-c2ccsc2)cc1`: 4.85% (inactive); for `O=C(NCCCN1CCCC1=O)C1CCN(c2ccc(Cl)nn2)CC1`: -13.9% (inactive).
Then `COc1cc2nc(N3CCN(c4ccccn4)CC3)nc(NCc3nc4ccccc4[nH]3)c2cc1OC`, with -8.78% (inactive).
For the compound `Cc1cc(NC2CCN(Cc3ccccc3)CC2)nc(Nc2ccccc2)n1`, the inhibition was 12.7% (inactive).
The same measure for `Nc1nc(N2CCN(c3ccccn3)CC2)nc2c1ncn2-c1ccsc1`: 1.87% (inactive); for `O=C(Nc1ccc2[nH]ncc2c1)C1CCN(C(=O)[C@H](O)c2cccc(Cl)c2)C1` (stereo partly drawn): -11.7% (inactive).
Regarding `O=C(NCc1ccccc1)c1cnc(NCc2ccc3c(c2)OCO3)s1`, the inhibition is -19.1% (inactive).
As for `Nc1nc(NCCCN2CCCC2=O)cc(Nc2cnccn2)n1`, the inhibition was 0.26% (inactive).
Then `COc1cc(Nc2nc(N3CCc4ccccc4C3)nc3c2ncn3-c2ccsc2)cc(OC)c1OC`, with 6.46% (inactive); and `Cc1cc(NCCO)nc(Nc2nccc3ccccc23)n1`, with -10.4% (inactive).
For `O=C(Cc1ccc(Br)cc1)N1CCCC(Nc2cccc3cnccc23)C1` (stereo not drawn), the inhibition was -21.7% (inactive).
Then `Cc1ncn(-c2ccc(Nc3nccc(N4CCc5[nH]ncc5C4)n3)cc2)n1`, with -13.8% (inactive).
Then `COc1ccc(-c2cc(C(=O)Nc3ccc(N4CCOCC4)cc3)ccn2)cc1`, with 11.5% (inactive).
Then `COc1ccc(CCNc2ncnc3nc(-c4ccc(C(N)=O)cc4)[nH]c23)cc1`, with -0.94% (inactive); and `CN(C)CCCNC(=O)c1ccc2c(c1)CC(c1nc3ccc(-c4ccnc(N)n4)cc3[nH]1)CO2` (stereo not drawn), with 12.4% (inactive).
Turning to `COc1cc2nc(Nc3ccc4ncccc4c3)nc(Nc3ccc(NC(C)=O)cc3)c2cc1OC`, the inhibition was 35.6% (active).
Then `CCNc1nc(NCCOc2ccccc2)c2ncn(Cc3ccc(C(F)(F)F)cc3)c2n1`, with -5.64% (inactive); and `CCN(CC)C(=O)C1CCCN(c2nc(Nc3ccc(NC(C)=O)cc3)c3ncn(C4CCCCC4)c3n2)C1` (stereo not drawn), with -11% (inactive).

The term inhibition denotes the change of the read-out against control, counted positive when it falls.
